Bioassay records (PubChem BioAssay)
FAK inh: FAK (human) kinase inhibition; biochemical FAK kinase activity assay; hit rate 0.84% among 97,000; inhibition, %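 (tested at 7 µM)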; Q05397
IL1B cytotox: HUVEC cytotoxicity counter-screen, IL-1B stimulated. cell count reduction, % at 2 µM. HUVEC cell count loss, Hoechst imaging. hit rate 0.41% among 94,000. AID 845;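 active = cell count reduction more than 3 SD above the screen-wide mean, cut at about 70% in these data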
JNK3 inh: inhibitors of human JNK3 kinase; AID 746; P53779; inhibition, % at 8 µM; hit rate 0.61% among 60,000; purified JNK3 kinase activity, HTS; in the data active = inhibition above about 17%
NFkB transloc pot: enhances IL-1B driven NFkB nuclear translocation | activation, % at 2 µM | hit rate 0.3% among 94,000 | HUVEC IL-1B NFkB p65 nuclear translocation imaging | AID 819;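 active = activation above 40%, about the mean plus 3 SD, also judged a hit on visual image review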;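 note: percent activation is computed from the nuclear over cytoplasmic p65 intensity ratio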
IL1B NFkB inh: blocks IL-1B driven NFkB nuclear translocation in HUVEC cells; HUVEC IL-1B NFkB p65 nuclear translocation imaging; inhibition, % at 2 µM; AID 796; hit rate 0.43% among 94,000;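 active = inhibition above about 30% together with a positive call from visual inspection of the well image, limit read from the data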;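 note: nuclear over cytoplasmic p65 intensity ratio measured by imaging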
Pyk2 oligo antag: blocks oligomerization of human Pyk2 in cells | Q14289 | Q293 cells, Pyk2 FERM NanoBiT luminescence; hits give low values | z-score (the deposit names both 25 µM and 10 µM) | hit rate 0.83% among 99,000 | AID 1347419;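 active = Z-score of -3 or lower, scaled per plate to the spread of control and sample wells; inactive = z-score above -3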;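 note: negative z-score means lost luminescence so less FERM oligomerization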
FAK inh conf: confirmation of human focal adhesion kinase (FAK) inhibitors. shares compounds with FAK inh. FAK kinase biochemical inhibition assay. inhibition, % at 7 µM. hit rate 28% among 750. AID 794
A number is an active result; . = inactive; / = no result given. Compounds with a hit are over-represented: about 2.4% of the library has one in this group of screens. Cut-off read from the data, not from the text of the source, unless noted: active = inhibition above about 19%; inactive = the rest.

SMILES | FAK inh | IL1B cytotox | JNK3 inh | NFkB transloc pot | IL1B NFkB inh | Pyk2 oligo antag | FAK inh conf
COc1ccccc1NC(=O)CC1C(=O)NCCN1C(=O)Nc1ccccc1 (centres undefined) | . | . | / | . | . | . | /
CCC(=O)Nc1sc2c(c1C(N)=O)CCC2 | 21 | . | / | . | . | . | .
Clc1cccc(CSC2=NCCCN2)c1 | . | . | / | . | . | / | /
CCOc1ccc(S(=O)(=O)N(CC(=O)N/N=C/c2ccc(-c3ccc([N+](=O)[O-])cc3)o2)c2ccccc2)cc1 | 45 | / | / | / | / | . | 21
COc1ccc(CCNC(=O)c2ccc3nc(-c4ccco4)c(-c4ccco4)nc3c2)cc1OC | 54 | . | . | . | . | . | .
O=C(CC1C(=O)NCCN1C(=S)Nc1ccccc1)Nc1ccc2c(c1)OCCO2 (centres undefined) | 23 | . | / | . | . | . | .
CN(CC(=O)Nc1sccc1C#N)C1CCCCC1 | . | . | . | . | . | . | /
C=CCOc1ccc(/C=C/C(C)=N\O)cc1 | 20 | . | . | . | . | . | .
Cc1[nH]nc2c1C1(CCN(C(=O)c3ccccc3)CC1)C(C#N)=C(N)O2 | . | . | . | . | . | . | /
COc1cc(CNCc2ccccn2)ccc1OCc1ccc(Cl)cc1Cl | . | . | / | . | . | . | /
COc1ccc(C(=O)Nc2nc3ccc4nc(C)sc4c3s2)cc1 | 27 | . | / | . | . | / | 38
Cc1cn(C(=O)C(C)N2C(=O)c3ccccc3C2=O)c(C)n1 (centres undefined) | . | 87 | / | . | . | . | /
COCCN(Cc1ccccc1)P(=O)(O)c1ccccc1OCC(=O)O | 62 | . | . | . | . | . | 52
CC(=O)c1ccc(NC2=C(N3CCOCC3)C(=O)c3ccccc3C2=O)cc1 | . | . | / | . | . | . | /
COCCn1c(SCC(=O)c2ccccc2)nc2c(c1=O)SC(C)C2 (centres undefined) | . | . | . | . | . | . | /
Oc1cccc(Nc2ncnc3ccccc23)c1 | 23 | . | . | . | . | . | .
Cc1cc(/C=N/NC(=O)c2cccc([N+](=O)[O-])c2)c(C)n1-c1ccc(Cl)cc1Cl | 20 | . | / | . | . | . | .
CCCCNCC(=O)Nc1ccc(NC(=O)CNCCCC)cc1 | . | . | / | . | . | . | /
CCOc1cccc(CNc2ccc(O)cc2)c1OCc1ccc(Cl)cc1 | 30 | . | / | . | . | . | .
C=CCn1c(NC(=O)c2ccccc2Cl)c(C#N)c2nc3ccccc3nc21 | 20 | . | . | . | . | . | .
COCCSc1ccccc1C(=O)NCc1ccc2c(c1)OCO2 | . | . | / | . | . | . | /
N#Cc1nc(-c2cccs2)oc1NCc1ccccc1 | 22 | . | . | . | . | . | .
Cc1ccc(S(=O)(=O)N(C)CC(=O)Nc2ccncc2)cc1 | . | . | . | . | . | . | /
COC(=O)C(C)N1C(=O)S/C(=C/c2cc(C)n(C(C)C)c2C)C1=O (centres undefined) | . | . | / | . | . | . | /
O=C(Nc1cccc(-c2nc3ccccc3[nH]2)c1)c1cccc(NC(=O)c2ccco2)c1 | 71 | . | 19 | . | . | . | 62
SMILES | FAK inh | IL1B cytotox | JNK3 inh | NFkB transloc pot | IL1B NFkB inh | Pyk2 oligo antag | FAK inh conf
O=c1[nH]c2cc(Br)cnc2nc1/C=C(\O)c1ccc(F)cc1 | . | . | / | . | . | . | /
COc1ccc(Oc2nc(Oc3ccc(OC)cc3)nc(Oc3ccc(OC)cc3)n2)cc1 | . | . | . | . | . | . | /
O=C(Nc1ccccc1)ON=C1c2ccccc2-c2ccccc21 | 41 | . | / | . | . | . | .
O=[N+]([O-])c1cc(/C=N/OCc2c(Cl)cccc2Cl)ccc1N1CCOCC1 | . | . | / | . | . | . | /
CC(NC(=O)Cc1cccs1)C(c1cccs1)N1CCN(c2ccccc2F)CC1 (centres undefined) | . | . | . | . | . | . | /
COc1ccc(-c2cc(-c3ccccc3)c(C#N)c(S(C)(=O)=O)n2)cc1 | . | . | / | . | . | . | /
O=c1oc2ccccc2n1CCn1c2ccccc2c2nc3ccccc3nc21 | 30 | . | . | . | . | -3.1 | 46
c1ccc2sc(SN3CCOCC3)nc2c1 | / | / | / | / | / | . | /
COc1ccc(S(=O)(=O)Nc2cc(Sc3ncn[nH]3)c(O)c3ccccc23)cc1 | 45 | . | / | . | . | / | .
O=C(N/N=C1/C(=O)c2cccc3cccc1c23)c1ccc(Cl)cc1 | 92 | . | / | . | . | . | 87
